In PubChem BioAssay AID1159580 (chemical genetic matrix, 2015):
Where “and” joins values, the source holds several entries; their conditions need not be identical. Equal entries are not always repeated. About 2,000 (36%) of roughly 5,500 compounds were called active. Inconclusive results (about 18%) are left out. The list shows a part of the results. A number with no mark means an inactive call. No stated cut-off is given here; in the data, active means normalized growth mostly below about 0.91 (no sharp cut-off); inconclusive means no clear call, values can overlap the other calls; inactive means mostly above about 0.92.

Experiment: chemical genetic growth profiling, strain panel (AID 1159580);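 further: tested at 20 µM; growth read once vehicle control cultures reached saturation at 30 °C; 1 = growth at the plate median or of vehicle wells; lower values mean less growth of the strain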
Conditions: growth OD

In the case of `CN(C)CCN(Cc1cccs1)c1ccccn1`, the normalized growth (S. cerevisiae deletion strains, locus YJR066W, strain TOR1, active compounds read low) is reported as 0.82 (active), the normalized growth (S. cerevisiae deletion strains, locus YJR075W, strain HOC1, active compounds read low) is reported as 0.98 and 1.01 and the normalized growth (S. cerevisiae deletion strains, locus YKL009W, strain mrt4, active compounds read low) is reported as 1.02. It also gave a normalized growth (S. cerevisiae deletion strains, locus YKL068W, active compounds read low) of 1.01, a normalized growth (S. cerevisiae deletion strains, locus YKL085W, strain MDH1 (second series), active compounds read low) of 0.997 and a normalized growth (S. cerevisiae deletion strains, locus YKL085W, strain MDH1, active compounds read low) of 0.997. For the same compound, the normalized growth (S. cerevisiae deletion strains, locus YKL160W, strain elf1, active compounds read low) was 1.01, the normalized growth (S. cerevisiae deletion strains, locus YKL190W, strain CNB1, active compounds read low) was 0.985 and the normalized growth (S. cerevisiae deletion strains, locus YKR001C, strain vps1, active compounds read low) was 0.986. The normalized growth (S. cerevisiae deletion strains, locus YKR026C, strain gcn3, active compounds read low) was 1.01, the normalized growth (S. cerevisiae deletion strains, locus YKR091W, strain srl3, active compounds read low) was 1 and the normalized growth (S. cerevisiae deletion strains, locus YLL001W, strain dnm1, active compounds read low) was 1.01. It also gave a normalized growth (S. cerevisiae deletion strains, locus YLL026W, active compounds read low) of 1, a normalized growth (S. cerevisiae deletion strains, locus YLL041C, strain sdh2, active compounds read low) of 1.01 and a normalized growth (S. cerevisiae deletion strains, locus YLR027C, strain aat2, active compounds read low) of 1.01. For the same compound, the normalized growth (S. cerevisiae deletion strains, locus YLR039C, strain RIC1, active compounds read low) was 1.03, the normalized growth (S. cerevisiae deletion strains, locus YLR058C, strain SHM2, active compounds read low) was 1.02 and the normalized growth (S. cerevisiae deletion strains, locus YLR102C, strain apc9, active compounds read low) was 1.01. The normalized growth (S. cerevisiae deletion strains, locus YLR113W, strain HOG1, active compounds read low) was 0.995, the normalized growth (S. cerevisiae deletion strains, locus YLR221C, strain rsa3, active compounds read low) was 1.01 and the normalized growth (S. cerevisiae deletion strains, locus YLR258W, strain gsy2, active compounds read low) was 1.01. For the same compound, the normalized growth (S. cerevisiae deletion strains, locus YLR262C, strain YPT6 (second series), active compounds read low) was 1.01, the normalized growth (S. cerevisiae deletion strains, locus YLR262C, strain YPT6, active compounds read low) was 1.11 and the normalized growth (S. cerevisiae deletion strains, locus YLR268W, strain sec22, active compounds read low) was 1.01. The normalized growth (S. cerevisiae deletion strains, locus YLR320W, strain mms22, active compounds read low) was 1.04, the normalized growth (S. cerevisiae deletion strains, locus YLR330W, strain CHS5, active compounds read low) was 1 and the normalized growth (S. cerevisiae deletion strains, locus YLR342W, strain FKS1 (second series), active compounds read low) was 1.04. The normalized growth (S. cerevisiae deletion strains, locus YLR342W, strain FKS1, active compounds read low) was 1.01, the normalized growth (S. cerevisiae deletion strains, locus YLR357W, strain rsc2, active compounds read low) was 1.03 and the normalized growth (S. cerevisiae deletion strains, locus YLR370C, strain arc18, active compounds read low) was 1.02. The normalized growth (S. cerevisiae deletion strains, locus YLR371W, strain rom2, active compounds read low) was 1.01, the normalized growth (S. cerevisiae deletion strains, locus YLR384C, strain iki3, active compounds read low) was 1.01 and the normalized growth (S. cerevisiae deletion strains, locus YLR418C, strain cdc73, active compounds read low) was 1.02. For the same compound, the normalized growth (S. cerevisiae deletion strains, locus YML016C, strain PPZ1, active compounds read low) was 1.01, the normalized growth (S. cerevisiae deletion strains, locus YML032C, strain rad52, active compounds read low) was 0.988 and the normalized growth (S. cerevisiae deletion strains, locus YML120C, strain ndi1, active compounds read low) was 1.01. The normalized growth (S. cerevisiae deletion strains, locus YML124C, strain tub3, active compounds read low) was 1.01, the normalized growth (S. cerevisiae deletion strains, locus YMR058W, strain fet3, active compounds read low) was 1.01 and the normalized growth (S. cerevisiae deletion strains, locus YMR078C, strain ctf18, active compounds read low) was 1.02. For the same compound, the normalized growth (S. cerevisiae deletion strains, locus YMR125W, strain sto1, active compounds read low) was 1.01, the normalized growth (S. cerevisiae deletion strains, locus YMR129W, active compounds read low) was 1.01 and the normalized growth (S. cerevisiae deletion strains, locus YMR205C, strain PFK2, active compounds read low) was 1.02. The normalized growth (S. cerevisiae deletion strains, locus YMR223W, strain ubp8, active compounds read low) was 1.05, the normalized growth (S. cerevisiae deletion strains, locus YMR231W, strain pep5, active compounds read low) was 1.01 and the normalized growth (S. cerevisiae deletion strains, locus YMR307W, strain GAS1, active compounds read low) was 1.02. It also gave a normalized growth (S. cerevisiae deletion strains, locus YNL067W, strain RPL9B, active compounds read low) of 0.997, a normalized growth (S. cerevisiae deletion strains, locus YNL071W, strain lat1, active compounds read low) of 1 and a normalized growth (S. cerevisiae deletion strains, locus YNL128W, strain TEP1, active compounds read low) of 1.02. The normalized growth (S. cerevisiae deletion strains, locus YNL153C, strain GIM3, active compounds read low) was 0.989 and 1.02, the normalized growth (S. cerevisiae deletion strains, locus YNL175C, strain NOP13, active compounds read low) was 1.02 and the normalized growth (S. cerevisiae deletion strains, locus YNL183C, strain NPR1, active compounds read low) was 0.886. The normalized growth (S. cerevisiae deletion strains, locus YNL197C, strain WHI3, active compounds read low) was 0.992, the normalized growth (S. cerevisiae deletion strains, locus YNL209W, strain ssb2, active compounds read low) was 1 and the normalized growth (S. cerevisiae deletion strains, locus YNL224C, strain SQS1, active compounds read low) was 1.01. It also gave a normalized growth (S. cerevisiae deletion strains, locus YNL233W, strain BNI4, active compounds read low) of 0.986, a normalized growth (S. cerevisiae deletion strains, locus YNL248C, strain rpa49, active compounds read low) of 1.02 and a normalized growth (S. cerevisiae deletion strains, locus YNL250W, strain rad50, active compounds read low) of 1.02. For the same compound, the normalized growth (S. cerevisiae deletion strains, locus YNL271C, strain bni1, active compounds read low) was 1.01, the normalized growth (S. cerevisiae deletion strains, locus YNL298W, strain CLA4, active compounds read low) was 1.01 and the normalized growth (S. cerevisiae deletion strains, locus YNL307C, strain MCK1, active compounds read low) was 1.02. It also gave a normalized growth (S. cerevisiae deletion strains, locus YNL322C, strain KRE1 (second series), active compounds read low) of 1.01, a normalized growth (S. cerevisiae deletion strains, locus YNL322C, strain KRE1, active compounds read low) of 0.991 and a normalized growth (S. cerevisiae deletion strains, locus YNR049C, strain mso1, active compounds read low) of 1.02. For the same compound, the normalized growth (S. cerevisiae deletion strains, locus YNR052C, strain pop2, active compounds read low) was 1.01, the normalized growth (S. cerevisiae deletion strains, locus YOL006C, strain TOP1, active compounds read low) was 0.902 and the normalized growth (S. cerevisiae deletion strains, locus YOL012C, strain htz1) was 0.737. The normalized growth (S. cerevisiae deletion strains, locus YOL147C, strain pex11, active compounds read low) was 1.02, the normalized growth (S. cerevisiae deletion strains, locus YOR001W, strain rrp6, active compounds read low) was 1 and the normalized growth (S. cerevisiae deletion strains, locus YOR061W, strain CKA2, active compounds read low) was 1.01. It also gave a normalized growth (S. cerevisiae deletion strains, locus YOR069W, strain VPS5, active compounds read low) of 1.01, a normalized growth (S. cerevisiae deletion strains, locus YOR070C, strain gyp1, active compounds read low) of 1.01 and a normalized growth (S. cerevisiae deletion strains, locus YOR080W, strain dia2, active compounds read low) of 1. The normalized growth (S. cerevisiae deletion strains, locus YOR083W, strain WHI5 (second series), active compounds read low) was 1.01, the normalized growth (S. cerevisiae deletion strains, locus YOR083W, strain WHI5, active compounds read low) was 1.01 and the normalized growth (S. cerevisiae deletion strains, locus YOR106W, strain vam3, active compounds read low) was 0.998. It also gave a normalized growth (S. cerevisiae deletion strains, locus YOR136W, strain idh2, active compounds read low) of 1.01, a normalized growth (S. cerevisiae deletion strains, locus YOR144C, strain elg1, active compounds read low) of 1.01 and a normalized growth (S. cerevisiae deletion strains, locus YOR184W, strain ser1, active compounds read low) of 1.01. It also gave a normalized growth (S. cerevisiae deletion strains, locus YOR231W, strain MKK1, active compounds read low) of 0.88, a normalized growth (S. cerevisiae deletion strains, locus YOR265W, strain rbl2, active compounds read low) of 1.01 and a normalized growth (S. cerevisiae deletion strains, locus YOR270C, strain vph1, active compounds read low) of 1. It also gave a normalized growth (S. cerevisiae deletion strains, locus YOR290C, strain snf2, active compounds read low) of 1.01, a normalized growth (S. cerevisiae deletion strains, locus YOR316C, strain cot1, active compounds read low) of 1.01 and a normalized growth (S. cerevisiae deletion strains, locus YPL051W, strain arl3, active compounds read low) of 1.01. The normalized growth (S. cerevisiae deletion strains, locus YPL055C, strain LGE1, active compounds read low) was 0.929, the normalized growth (S. cerevisiae deletion strains, locus YPL078C, strain atp4, active compounds read low) was 1 and the normalized growth (S. cerevisiae deletion strains, locus YPL106C, strain sse1, active compounds read low) was 1. It also gave a normalized growth (S. cerevisiae deletion strains, locus YPL240C, strain hsp82, active compounds read low) of 1.01, a normalized growth (S. cerevisiae deletion strains, locus YPL256C, strain CLN2, active compounds read low) of 0.98 and a normalized growth (S. cerevisiae deletion strains, locus YPR119W, strain clb2, active compounds read low) of 1.01. The normalized growth (S. cerevisiae deletion strains, locus YPR141C, strain kar3, active compounds read low) was 1, the normalized growth (S. cerevisiae deletion strains, locus YPR163C, strain tif3, active compounds read low) was 1.01 and the normalized growth (S. cerevisiae deletion strains, locus YPR167C, strain met16, active compounds read low) was 1.01. For the same compound, the normalized growth (S. cerevisiae deletion strains, strain wtn01, active compounds read low) was 1.01 and the normalized growth (S. cerevisiae strains, strain wild type, active compounds read low) was 1.
